Results reported in PubChem BioAssay AID1527 (The Scripps Research Institute Molecular Screening Center, 2009).
The campaign covered roughly 290,000 compounds. About 2,600 (0.9%) were called active.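 How the source made its calls: active means inhibition above the mean of all tested compounds plus 3 SD, cutoff set per screening run (cut at about 7.5% in these data); inactive means the rest.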 The entries come from a sample that favours actives as a whole.

Each molecule was assayed on VIM-2 metallo-beta-lactamase (Pseudomonas aeruginosa) (assay: inhibition of VIM-2 nitrocefin hydrolysis – biochemical, epi-absorbance readout, Pseudomonas aeruginosa enzyme, primary screen (AID 1527;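 further: red hydrolysis product quenches plate fluorescence so inhibitors raise well fluorescence; 0% = enzyme with DMSO and 100% = DMSO without enzyme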)). Conditions: purified VIM-2, nitrocefin hydrolysis, epi-absorbance fluorescence; at 5.6 µM; active compounds read high.

inhibition, inactive:
COc1cccc2c(=O)n(CC(=O)N3CCCCCC3)ccc12 1.04%
O=S(=O)(c1ccc(Br)cc1)N1CCC(c2nc3ccccc3[nH]2)CC1 -4.39%
CC(=O)c1ccc(Cc2ncc(C(F)(F)F)cc2Cl)s1 -0.62%
Cc1cc(C)c2nc(SCCC#N)nc(C)c2c1 0.46%
O=C(COc1ccc(-n2cnnn2)cc1)Nc1ccccc1Cl 0.31%
CCCCc1nc2cc(C(=O)NCCc3cnn(C)c3)ccc2o1 1.12%
O=C(Nc1ccc(N2CCOCC2)c(Cl)c1)c1ccc(S(=O)(=O)N2CCOCC2)cc1 -1.9%
CCn1ccnc1CNC(=O)CC1C(=O)NCCN1Cc1ccc(F)cc1Cl (stereo not drawn) -4.36%
COc1ccc(CNc2cc(C)cc(C)c2)cc1OC -0.65%
CCCc1ccc(OCCNC(=O)c2ccccc2Br)cc1 -1.47%
Cc1cccc(-c2nc(Nc3ccc(O)cc3)c3ccccc3n2)c1 -0.38%
COc1ccc(/C=C/C(=O)NC(=S)N2CCCC(C(N)=O)C2)cc1 (stereo not drawn) -3%
Cn1c(=O)c2c(nc(N3CCCCCC3)n2CC(=O)c2ccc(Br)cc2)n(C)c1=O -2.28%
N#Cc1ccc(S(=O)(=O)NCC(=O)OCC(=O)NCCc2ccccc2)cc1 -2%
Cc1cc(Cl)nc(NC(=O)Nc2cccc(Cl)c2)n1 1.05%
CCOC(=O)C1=C(O)/C(=C/c2ccc(OCC(=O)Nc3ccc(C)cc3)cc2)N=C1C -1.99%
COCCCC1CCN(C(=O)C2CCC(=O)N(C3CCCCCC3)C2)CC1 (stereo not drawn) -3.17%
Cc1nnc(SCC(=O)NCc2cccs2)[nH]c1=O -0.38%
COc1ccc(N2CCN(C(=O)c3ccccc3NC(=O)C3=C(C)OCCS3)CC2)cc1 -0.86%
N#Cc1c2c(c(-c3ccccc3)[nH]c1=O)CCCC2 -0.97%
Cc1cccc(OCC(=O)NCC(=O)N/N=C/c2ccc(N(C)C)cc2)c1 0.77%
CCSc1nc2sc3c(c2c(=O)[nH]1)CC(C)(C)OC3 0.86%
COc1ccc(C(=O)NCCNc2ccc([N+](=O)[O-])cn2)cc1 0.89%
CN(C)CCCn1c(=O)n(Cc2ccccc2)c(=O)c2c3c(sc21)CCCCC3 -0.19%
COc1ccc(C(=O)C2CCCN(C(=O)c3cc(C)on3)C2)cc1F (stereo not drawn) -2.54%
COc1ccc(/C=C2\CCCC3C2=NN(C(=O)c2scnc2C)C3c2ccc(OC)cc2)cc1 (stereo not drawn) -4.89%
Cc1ccccc1-n1cc(CNC(=O)C2CCC(=O)N(C3CC3)C2)cn1 (stereo not drawn) -2.92%
O=C(CSc1ccc(-c2ccco2)nn1)Nc1cccc(F)c1 -1.64%
O=C(O)c1ccc2c3c(cccc13)C(=O)N(OS(=O)(=O)c1ccccc1)C2=O 0.17%
OCCN1CCN(c2nnc(-c3ccccc3)c3ccccc23)CC1 1.21%
CCC1CCCCN1CCCNC(=O)C1CCC(Cn2c(=O)[nH]c3ccccc3c2=O)CC1 (stereo not drawn) -4.77%
O=C(Oc1c(-c2ccco2)oc2ccccc2c1=O)c1cccnc1 0.08%
Cc1cc(C)cc(N(CC(=O)NC2CCCC2)C(=O)CCC(=O)Nc2cc(C)on2)c1 -2.81%
N=c1oc2ccccc2cc1C(=O)NCc1ccccc1 -0.7%
COc1ccccc1N1CCN(c2nc(C)cc(=O)[nH]2)CC1 -1.83%
Cc1cc(NC(=O)c2ccc(F)cc2)ccc1NC(=O)c1ccco1 -3.06%
CCN(CC)CCCNC(=O)c1cn(C)c2ccc(S(=O)(=O)N(C)C3CCCCC3)cc2c1=O 2.02%
COc1ccc(CC(=O)N/N=C(\C)c2ccccn2)cc1 -3.47%
O=C1c2ccccc2C(=O)c2c1cccc2N1CCN(Cc2ccccc2)CC1 -2.44%
O=C(Nc1nnc(C2CC2)s1)c1cc(Cl)sc1Cl -3.26%
COCCCNC(=S)NNC(=O)C(O)(c1ccccc1)c1ccccc1 2.9%
COc1ccc(-c2ccc(CNCCCN3CCOCC3)o2)cc1Cl -0.71%
Cc1cc(Nc2ccc(N3CCOCC3)cc2)c2cccc(C)c2n1 2.18%
O=C(c1ccco1)N1CCN(C(=O)c2cc(-c3ccccc3F)no2)CC1 -2.41%
c1ccc(Nc2nc(N3CCOCC3)c3ccccc3n2)cc1 -0.89%
CCCCC(CC(C)O)c1n[nH]c(=S)n1-c1ccccc1 (stereo not drawn) -4.22%
O=Cc1c(Nc2ccccc2Cl)nc2ccccn2c1=O 0.26%
CCOC(=O)c1ccc2c(c1)nc(C)n2CC -4.24%
CN1CCN(Cc2c(C(=O)N3CCc4ccccc4C3)nc3ccc(Cl)cn23)CC1 1.36%
CCCCn1c(-c2cccc(C)c2)nc2cc3[nH]c(=O)c(C(C)C)nc3cc21 -2.3%
O=C(NCCOc1ccccc1F)Nc1ccc(Br)cc1 -1.38%
O=S(=O)(Nc1cccc(-n2cnnn2)c1)c1cnc(Cl)c(Cl)c1 -1.96%
CC(C)n1c(=O)[nH]c2cc(C(=O)Nc3ccccc3)ccc21 -0.68%
COc1cc(NS(=O)(=O)c2ccc(NC(=O)c3ccc([N+](=O)[O-])cc3)cc2)ncn1 -1.86%
Cc1c(C)c2c(OCC(=O)NCCCO)cc3c(c2oc1=O)CCC(C)(C)O3 1.34%
Cc1ccccc1C(=O)NC(=S)NC1CC1 -2.76%
CC(C)(C)C(=O)CN1C2=NCCN2c2ccccc21 -3.12%
CCN(CC)c1ccc(NC(=O)CCc2nnc3ccc(N4CCCCC4)nn23)c(C)c1 -1.16%
O=C(NCCCc1ccccc1)C(=O)NCC1OCCN1S(=O)(=O)c1ccccc1 (stereo not drawn) -2.36%
COc1ccc(CCNc2nc3ccc(C)cc3n3cnnc23)cc1OC 0.51%
Cn1c(C(=O)NCCN2CCc3ccccc3C2)cc2c(=O)[nH]c3ccccc3c21 6.06%
O=C(CCC(=O)N/N=C/c1ccc(Br)o1)N/N=C/c1ccc(Br)o1 -1.34%
O=C(CCC1CCCN(C(=O)c2ccc(F)c(F)c2)C1)N1CCN(c2ccccn2)CC1 (stereo not drawn) -0.15%
CS(=O)(=O)Nc1ccccc1N=C(c1ccccc1)c1ccccc1 -0.7%
Cc1cc(=O)oc2ccc(OCC(=O)O)cc12 -3.22%
Cc1cccc(NC(=S)NC(=O)c2ccc(Br)o2)c1 -1.38%
O=C(NNS(=O)(=O)c1ccccc1)c1cnn(-c2ccc(Cl)cc2)c1C(F)(F)F -0.91%
COCCNC(=O)c1ccccc1NS(=O)(=O)c1ccc(C)c([N+](=O)[O-])c1 0.45%
COc1cccc(CNC(=O)Cn2c(=O)oc3cc(S(=O)(=O)N4CCCCC4)ccc32)c1 -0.65%
Cc1nnc(SCC(=O)Nc2cccc(N)c2)n1-c1ccccc1 -2.64%
Cc1cccn2c(=O)c3cc(C(=O)NCCN4CCOCC4)c(=N)n(Cc4cccnc4)c3nc12 4.67%
O=C(CCCN1C(=O)c2cccc3cccc(c23)C1=O)N1CCN(Cc2ccc3c(c2)OCO3)CC1 4.6%
O=C(N/N=C/c1cccc([N+](=O)[O-])c1)C1CC(=O)N(c2ccc(Br)cc2)C1 (stereo not drawn) -1.97%
CC1CCN(C(=O)c2ccc3c(c2)NC(=O)CN3)CC1 -1.26%

inhibition, active:
O=C(NCCCN1CCOCC1)c1cnn2c(-c3ccccc3)cc(-c3ccccc3)nc12 23.4%
Cc1c(C)c2c(OCC(=O)N[C@@H](C(=O)O)c3ccccc3)cc3c(c2oc1=O)CCC(C)(C)O3 10.8%
CC(Nc1nc(N2CCCC2)nc2ccccc12)c1ccccc1 (stereo not drawn) 10.3%
CCc1cc(=O)oc2cc(C)cc(OCC(=O)N3CCC[C@@H]3C(=O)O)c12 14.5%
CN1CCN(Cc2c(O)ccc3c2oc(=O)c2ccccc23)CC1 12%
Oc1ccc2ccc3cccc[n+]3c2c1 34.2%
Cc1cc(OCC(=O)NC2CCN(C)CC2)ccc1[N+](=O)[O-] 9.4%
CCN(CC)CCCNC(=O)c1cc2c(=O)[nH]c3ccc(C)cc3c2s1 11.4%
Cn1c(-c2sccc2OCc2cccc(C(F)(F)F)c2)n[nH]c1=S 27%
CC(C)(C)CC(=O)Nc1nnc(SCC(=O)NCc2cccs2)s1 20.2%
CCC1CCCCN1CCCNC(=O)c1cc2c(Cl)nc3ccccc3c2s1 (stereo not drawn) 19.5%
CCN1CCN(CCNC(=O)c2ccc3c(c2)NC(=O)/C(=C\c2ccc(OC)c(OC)c2)S3)CC1 23.2%
CC(=O)c1ccc(-c2ccc(Cn3c(C)nc4cc(N)c(C)nc43)cc2)cc1 21.7%
CC1CCCC(C)N1CCCNC(=O)c1cc2c(=O)n(C)c3ccccc3c2n1C (stereo not drawn) 21.7%
Cc1nc(N=C(N)N)nc2c(C)cccc12 8.56%
Cc1cc(=O)oc2cc(OCCC[n+]3ccccc3)ccc12 8.33%
Cc1nc2ccccc2c2oc(C(=O)NCCCN3CCC(C)CC3)cc12 16.2%
Cc1cc(-c2ccc(/C=N/n3cnnc3)o2)c([N+](=O)[O-])cc1C 41.5%
c1ccc(-c2nccc(-c3ccc(-n4cnc5ccccc54)cc3)n2)nc1 59.9%
